A selection: hits, their analogues and other compounds. The true share with any hit is near 7.3%.
RORg inh: inhibitors of mouse ROR gamma transcriptional activity | P51450 | Drosophila S2 Gal4-RORgamma UAS-luciferase reporter, 20 h | Potency, µM (series often up to 53.6 µM), inactives show at the highest dose activity change, negative = inhibition, most hits filed as inhibitors | 310,000 compounds, 5.4% hits | AID 2551; further: nearly all actives have a fitted effect of over 60% in size
Target sequence (P51450 whole entry, looked up, the tested form may be a part): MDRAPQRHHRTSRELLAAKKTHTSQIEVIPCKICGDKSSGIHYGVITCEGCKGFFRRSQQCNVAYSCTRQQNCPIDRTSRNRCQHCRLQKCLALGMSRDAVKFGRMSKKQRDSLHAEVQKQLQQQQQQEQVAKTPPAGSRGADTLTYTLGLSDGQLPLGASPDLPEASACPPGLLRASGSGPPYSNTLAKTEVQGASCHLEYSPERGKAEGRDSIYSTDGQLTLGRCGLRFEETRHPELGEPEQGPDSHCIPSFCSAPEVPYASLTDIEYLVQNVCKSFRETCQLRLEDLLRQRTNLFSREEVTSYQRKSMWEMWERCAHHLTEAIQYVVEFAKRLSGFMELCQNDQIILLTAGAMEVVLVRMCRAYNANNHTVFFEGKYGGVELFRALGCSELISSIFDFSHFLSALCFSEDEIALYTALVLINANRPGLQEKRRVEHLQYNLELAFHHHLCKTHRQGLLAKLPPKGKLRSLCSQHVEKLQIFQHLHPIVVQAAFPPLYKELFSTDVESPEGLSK
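Using a luciferase readout, inhibitors were identified by reduced reporter activity in Drosophila cells coexpressing a copper-inducible Gal4–ROR gamma fusion and UAS-driven Photinus luciferase, incubated 20 hr after 700 uM copper sulfate.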
Tau FP inhib: inhibitors of human tau fibril formation. P10636. 280,000 compounds, 0.39% hits. K18 P301L tau heparin fibrillization, Alexa594 FP, 6 h. AID 1468. Potency, µM (titrated, usually from 57.7 µM), for inactives: at the top dose activity, negative = inhibition, hits mostly inhibitors; further: nearly all actives have a fitted effect of over 55% in size
Target sequence (P10636 561-689 P618L limits assumed): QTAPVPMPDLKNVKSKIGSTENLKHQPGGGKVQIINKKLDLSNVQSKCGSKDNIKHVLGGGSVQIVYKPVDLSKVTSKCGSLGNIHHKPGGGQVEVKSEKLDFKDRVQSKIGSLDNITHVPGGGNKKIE
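Quantitative HTS format: compounds meet 15 uM recombinant K18 P301L tau and Alexa 594-tau tracer in 100 mM sodium acetate pH 7; 20 uM heparin triggers fibrillization at 37 C over 6 hr; FP gives the signal.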
Tau fluor cs: counter-screen for tau fibril formation inhibitors | tau K18 P301L Alexa594 fluorescence, heparin fibrillization | Potency, µM (series often up to 57.7 µM), for the others: at the top dose activity change, negative = decrease | 280,000 compounds, 0.93% hits | AID 1463; further: nearly all actives have a fitted effect of over 55% in size
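Human K18 P301L tau (15 uM unlabeled plus 0.24 uM Alexa 594-labeled, final) in 100 mM sodium acetate pH 7 was mixed with compound and 20 uM heparin and incubated 6 hr at 37 C.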
Tau fibril ThT: tau fibrillization inhibition (ThT binding) | AID 1460 | 270,000 compounds, 2.1% hits | Potency, µM (series often up to 57.4 µM), inactives show at the highest dose activity, negative = inhibition, hits mostly inhibitors | recombinant tau K18 P301L (four-repeat tau fragment), heparin-induced fibrillization, ThT fluorescence; further: nearly all actives have a fitted effect of over 55% in size
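K18 P301L tau (15 uM + 0.24 uM Alexa 594-tagged), heparin 20 uM, NaOAc pH 7, 6 h 37 C; ThT 30 uM, 1 h RT, ex 450/em 510 nm.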
VP16 counter: Gal4-VP16 reporter inhibition counter-screen; Drosophila S2 Gal4-VP16 UAS-luciferase, luminescence, 20 h; Potency, µM (titrated, usually from 53.6 µM), without a hit: at the highest dose activity, negative = inhibition, usual class: inhibitors; 310,000 compounds, 3.5% hits; AID 2546;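 further: Gal4-VP16 expression switched on by copper sulfate through the metallothionein promoter; nearly all actives have a fitted effect of over 50% in size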
Numbers without * were called inactive; ? = inconclusive; · = no result shown; [ ] = dose if it differs, or a comment. The call rests on the fitted dose curve; in most records, active means well fitted curve in the direction sought with a large enough effect; inconclusive means small, poorly fitted or top-dose-only effect, or another doubt; inactive means no such curve, though single readings can be large; an effect the other way counts as inactive or inconclusive. On the % scale 0 is the no-effect control and ±100 the full control effect; potency means the concentration at half of the fitted maximal effect.

SMILES	RORg inh	Tau FP inhib	Tau fluor cs	Tau fibril ThT	VP16 counter
CCn1nnnc1NC(=O)c1cc(Cl)c(OC)c(Cl)c1	?	5%	9%	6%	-6%
CC1=C(c2ccc(C)c(C)c2)S(=O)(=O)N=C1N1CCC(C(=O)N2CCCCC2)CC1	·	-5%	-7%	?	·
COc1cccc([C@@H]2Oc3ccc(OC)cc3C(=O)[C@H]2OC(=O)N[C@H]2CCCc3ccccc32)c1	-6%	-17%	-25%	-13%	-4%
Nc1nc(CN2CCN(c3ccccc3F)CC2)nc(N2CCCc3ccccc32)n1	11µM*	-3%	-10%	?	?
CCOc1ccc(NC(=O)c2ccccc2C(=O)c2ccccc2)cc1OCC	0%	·	·	·	-6%
CC(C)(C)c1nnc(N/N=C/c2ccccc2O)n(N)c1=O	10µM*	7%	-6%	-8%	11µM*
CCCn1c(CNc2ccccc2O)nc2ccccc21	?	?	?	28µM*	?
CC(=O)c1ccc(S(=O)(=O)NCc2ccc(C(=O)NCC(c3ccccc3)N(C)C)cc2)cc1 (centres undefined)	8%	·	·	·	3%
Cn1cccc1CC(=O)NNC(=S)Nc1ccc(Cl)cc1	11µM*	2%	-3%	-9%	?
CCc1ccccc1NC(=S)N1CCCCCC1	14µM*	·	·	·	?
Cc1onc(-c2ccccc2)c1C(=O)N/N=C/c1cc2c(cc1Cl)OCO2	-8%	-5%	-18%	-9%	10%
COc1ccc(-n2c(=O)c(-c3ccc(Cl)cc3)nc3cnc(N4CCNCC4)nc32)cc1	?	·	·	·	-12%
COc1cccc(-c2cn3ncsc3n2)c1	·	-5%	-22%	?	·
Cc1cc(OCc2cc(C(=O)N3CCN(C)C(=O)[C@@H]3C)no2)cc(C)c1Cl	-34%	·	·	·	14µM*
Cc1cccc(OCC(=O)Nc2ccc(N3CCCC3)cc2)c1C	-1%	10%	?	14µM*	-6%
CSc1c(-c2ccccn2)c(N)nn1C(=O)C1CCC1	31%	-3%	-21%	?	0%
COc1cc2c(cc1NC(=O)c1ccccc1F)CCCC2	31%	-11%	-15%	-10%	6%
COc1ccc(C2=NN(C(=O)CSc3nc4ccccc4s3)C(c3ccc(OC)cc3)C2)cc1 (centres undefined)	?	-7%	-14%	-3%	7.1µM*
Cn1c(=S)[nH]c2ccccc21	13µM*	-12%	-9%	-15%	?
O=C(CCCCCn1c(=S)[nH]c2cc3c(cc2c1=O)OCO3)N1CCN(c2ccccc2)CC1	?	·	·	·	-7%
CN1/C(=C\C(=O)c2cccnc2)C(C)(C)c2ccccc21	18%	0%	-4%	0%	22%
O=C(NC(=S)NCCN1CCOCC1)c1ccccc1	?	6%	-1%	0%	-3%
O=C(Nc1nccs1)c1ccc(Cl)c(S(=O)(=O)N2CCOCC2)c1	16µM*	1%	-2%	0%	?
CCn1c(CCNC(=O)c2ccc(Cl)cc2)n[nH]c1=S	1%	-5%	-4%	-6%	-5%
Nc1ncc(-c2ccccc2)c(-c2ccc(OCc3ccccc3)cc2O)n1	40%	?	?	-11%	-10%
SMILES	RORg inh	Tau FP inhib	Tau fluor cs	Tau fibril ThT	VP16 counter
O=C(NC(=S)Nc1nc2ccccc2s1)c1cccs1	?	-2%	-26%	?	?
COc1cccc(C(=O)NCc2cn3cccc(C)c3n2)c1	·	-13%	-20%	-13%	·
CCOc1cc(C=O)ccc1OCCCN1C(=O)NC(C)(C)C1=O	20%	4%	-12%	-16%	14%
CCCCNc1nc(C)nc2c1nc(-c1ccccc1)n2CC(C)(C)CN(C)C	-39%	13%	1%	-1%	0%
COc1ccc(C2=Nn3c(nnc3-c3ccccc3O)SC2)cc1OC	-25%	·	·	·	14%
CCCCn1c(=S)[nH]c2c(oc3ccc(Cl)cc32)c1=O	1.1µM*	-1%	-7%	-6%	?
O=C(NNC(=S)NC(=O)c1cccs1)c1cccnc1	-20%	8%	7%	-4%	4%
O=S(=O)(Nc1ccc(N2CCOCC2)cc1)c1cc(Cl)ccc1Cl	0%	·	·	·	6%
COc1ccc(C(C)(C)C)cc1NC(=O)c1ccoc1C	2.2µM*	0%	-17%	-12%	?
Cc1cccnc1NC(=S)NC(=O)c1cccs1	4µM*	-4%	-12%	-13%	10µM*
COCCn1c(=O)c(-c2cccc(C#N)c2)nc2cnc(N3CCN(C)CC3)nc21	-9%	·	·	·	-3%
CCCCC#CC1C=CC(Oc2ccc(C(=O)OC)cc2)C(COC(=O)OCC)O1 (centres undefined)	17%[10 µM]	-2%[11.6 µM]	-3%[11.6 µM]	-8%[11.5 µM]	-6%[10 µM]
C=CCNC(=O)C1CC1(c1ccc(C)cc1)c1ccc(C)cc1 (centres undefined)	?	·	·	·	-6%
O=c1c(O[C@@H]2O[C@H](CO)[C@H](O)[C@H](O)[C@H]2O)c(-c2ccc(O)c(O)c2)oc2cc(O)cc(O)c12	15%	-2%	-11%	?	-14%
N#C/C(=C\c1ccc(C(=O)O)cc1)c1nc2sc3c(c2c(=O)[nH]1)CCCC3	9%	-8%	?	14µM*	3%
CCNc1ncc2nc(-c3ccccc3)c(=O)n(CCC#N)c2n1	-4%	·	·	·	-5%
O=C(Cn1c(=O)n(Cc2nc(-c3ccccc3)no2)c(=O)c2cc3c(cc21)OCO3)Nc1ccccc1	·	28µM*	-27%	16%	·
O=C(Cc1cccs1)NNC(=S)NC(=O)c1ccccc1	7.9µM*	0%	-2%	-10%	10µM*
O=C(CSc1ncc(-c2ccccc2)[nH]1)Nc1cccc(O)c1	0%	11%	?	-16%	1%
CCCSc1nc2sc3c(c2c(=O)n1-c1ccc(C)cc1)CCCC3	·	-7%	-17%	?	·
O=[N+]([O-])c1cccnc1N/N=C/c1ccccc1O	-26%	6%	-5%	?	-4%
O=C1c2ccccc2C(=O)c2c1ccc1c(=O)n(C3CCCCC3)[nH]c21	7.9µM*	10%	?	?	-30%
COc1cccc(/C=N/NC(=O)CSCC(=O)Nc2ccccc2)c1O	0.5µM*	-1%	-18%	?	1.6µM*
C/C(=N\NC(=O)c1cc(-c2cccc([N+](=O)[O-])c2)n[nH]1)c1ccccc1O	3.2µM*	-5%	?	2µM*	18µM*
O=C(C(Cl)c1ccccc1)N1CCOCC1 (centres undefined)	-16%	·	·	·	-12%
Cc1ccc(NC(=S)Nc2ccc(OC(F)F)c(Cl)c2)cc1Cl	13µM*	?	?	9%	?
O=C(Nc1cccc(Cl)c1)c1ccc(NCCCN2CCOCC2)c([N+](=O)[O-])c1	43%	-9%	?	14µM*	0%
CC[C@@H](C)[C@H](CN[C@H](CNC)C(C)C)NC[C@@H](C)c1ccc(CC(C)C)cc1	10µM*	·	·	·	?
